HEK293 tox = cytotoxic in the GLP-1 receptor inverse agonist counter-screen | HEK293 cAMP-luciferase reporter cells, luminescence, 24 h | Potency, µM (titrated, usually from 38.3 µM), without a hit: at the top dose activity change, negative = inhibition, actives largely listed as inhibitors | actives 0.13% (n = 410,000) | AID 624418;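 further: loss of luciferase light is scored as toxicity; on the % scale 0 is the no-effect control and ±100 the full control effect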
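Compound-treated cells are incubated 24 hr at 37 deg C under 5% CO2 after a 12 hour attachment period, then luciferase detection reagent is added and luminescence is measured following 12 min at room temperature; lowered signal indicates toxicity.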
GLP-1R inv ag = acts as inverse agonist at human GLP-1 receptor; HEK293 GLP-1R CRE-luciferase, luminescence, 24 h; GLP-1R form is constitutively active; Potency, µM (doses to about 38.3 µM), inactives show top-dose activity change, negative = inhibition, usual class: inhibitors; actives 1.6% (n = 410,000); further: on the % scale 0 is the no-effect control and ±100 the full control effect; nearly all actives have a fitted effect of over 55% in size
Target sequence (P43220 whole entry, looked up): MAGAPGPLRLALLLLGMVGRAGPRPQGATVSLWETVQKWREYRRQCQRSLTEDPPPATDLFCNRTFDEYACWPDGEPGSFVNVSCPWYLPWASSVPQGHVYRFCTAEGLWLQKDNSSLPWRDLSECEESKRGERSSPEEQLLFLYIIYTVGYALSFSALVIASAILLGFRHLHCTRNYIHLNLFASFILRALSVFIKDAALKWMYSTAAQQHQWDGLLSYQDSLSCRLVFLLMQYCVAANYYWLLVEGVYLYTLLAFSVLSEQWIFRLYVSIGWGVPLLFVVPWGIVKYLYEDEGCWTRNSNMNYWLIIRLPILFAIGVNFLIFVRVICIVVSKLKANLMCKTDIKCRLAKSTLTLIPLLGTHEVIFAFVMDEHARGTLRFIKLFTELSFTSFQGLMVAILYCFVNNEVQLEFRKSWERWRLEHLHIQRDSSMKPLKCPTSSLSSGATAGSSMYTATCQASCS
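Using stably transfected HEK293 (constitutively active GLP-1R, cAMP-luciferase reporter), compounds were incubated 24 hr and luciferase measured by luminescence.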
GLP-1R agonist = activates the human GLP-1 receptor | P43220 | Potency, µM (top dose mostly 45.6 µM), for inactives: at the top dose activation, usual class: activators | actives 0.007% (n = 380,000) | HEK293 GLP-1R CRE-luciferase, luminescence, 4-6 h; cells express a hypersensitive GLP-1R form; further: % of control where 0% means no effect
* = called active by the depositor; ? = inconclusive; nt = not tested or not shown; [ ] = dose if it differs, or a comment. In the library only some 1.7% were active in any assay of this set; here they are far more common. The call rests on the fitted dose curve; in most records, active means well fitted curve in the direction sought with a large enough effect; inconclusive means small, poorly fitted or top-dose-only effect, or another doubt; inactive means no such curve, though single readings can be large; an effect the other way counts as inactive or inconclusive. Potency means the concentration at half of the fitted maximal effect.

SMILES	HEK293 tox	GLP-1R inv ag	GLP-1R agonist
CN(Cc1ccccc1)C(=O)COC(=O)C1CCN(S(=O)(=O)c2ccc3c(c2)OCCO3)CC1	3%	14%	-1%
NC(=O)c1cc(S(=O)(=O)NCC2CCC(C(=O)Nc3ccc(Cl)cc3)CC2)cs1 (stereo not given)	-9%	-19%	nt
COc1ccc(NC(=O)CN2C(=O)C(c3ccccc3)=NC23CCCCCC3)cc1	-16%	?	-21%
Cc1ccc(N2C(=O)CC(N(CCc3ccccc3)C(=S)Nc3ccc(N(C)C)cc3)C2=O)cc1 (stereo not given)	-31%	4µM*	0%
O=C1CSc2nc3ccccc3n21	11%	4%	5%
Cc1cc(C)c2nc(N(CCCN(C)C)C(=O)C3=COCCO3)sc2c1	?	4.5µM*	-9%
C/C(Cl)=C\Cn1c(O)c(N=NC(N)=S)c2ccccc21	1.6µM*	?	?
Cc1nn2c(NCC(C)C)c3c(nc2c1-c1ccccc1)CCC3	1%	0%	4%
CCN(CC(=O)NCc1ccc(Cl)cc1)C(=O)c1cc(OC)cc(OC)c1	3%	-29%	9%
O=C(O)C(CC1CCCCC1)N1CCS(=O)(=O)CC1 (stereo not given)	1%	6%	3%
CC(C)C[C@H]1CNC(=O)C(=O)N1C[C@@H]1CCCN1C[C@H](Cc1ccc(O)cc1)N1C[C@H](Cc2ccccc2)N(CC2CCCCC2)C(=O)C1=O	-1%	15%	-2%
CCc1ccc(CNC(=O)c2ccc3c(c2)c(C)c(C)n3Cc2ccccc2)cc1	2%	10µM*	nt
Cc1ccc(NC(=O)C(=O)NCC(c2cccnc2)N2CCN(C)CC2)cc1C (stereo not given)	6%	4%	nt
CC(Nc1nc(-c2ccncc2)nc2ccccc12)c1ccccc1 (stereo not given)	11%	7.1µM*	?
O=C(CSc1nc2ncccc2o1)Nc1cccc(C(F)(F)F)c1	1%	8%	nt
Cc1ccc(-c2noc(CN(C(=O)CCCN3C(=O)c4ccccc4C3=O)C(C)C)n2)cc1	4%	?	-4%
S=C(NC1CCCC1)N1CCN(C/C=C/c2ccccc2)CC1	-14%	?	15%
Cc1ccc(-c2noc(CN(C(=O)CCCCCN3C(=O)c4ccccc4C3=O)C(C)C)n2)cc1	-7%	6.3µM*	3%
CCc1ccc(S(=O)(=O)Nc2cccc(-c3ccc4nnc(C)n4n3)c2)s1	14%	94%	13%
O=C(CNC(c1ccccc1)c1ccccc1)NCc1ccccc1Cl	3%	10µM*	13%
Fc1ccc(CSc2nnc(Cc3sc(-c4ccccc4)nc3-c3ccccc3)o2)cc1	16%	12%	20%
COc1ccccc1-c1oc2ccccc2c1C#CC(C)(C)O	6%	10µM*	14%
COC(C(=O)Nc1ccnn1C1CCN(Cc2nccs2)CC1)c1ccccc1 (stereo not given)	10%	1%	7%
CCN(CC)c1ccc(NC(=O)CN2CCN(CC(=O)Nc3ccc(OC)cc3)CC2)cc1	1%	-10%	2%
CCc1ccc(N(C(=O)c2snc(C(N)=O)c2N)C(C(=O)NCC2CCCO2)c2cccs2)cc1 (stereo not given)	6%	?	18%
SMILES	HEK293 tox	GLP-1R inv ag	GLP-1R agonist
O=C(CSc1nnc(COc2ccccc2)n1-c1ccccc1)c1cccs1	6%	8.9µM*	0%
O=C(N/N=C/c1ccc(F)cc1)c1cc(-c2ccccn2)nc2ccccc12	-1%	19%	-8%
Cc1ccc(N2C(=O)C(CC(=O)Nc3ccccc3)N(CCC3=CCCCC3)C2=O)cc1 (stereo not given)	-5%	?	nt
O=[N+]([O-])c1ccc(Sc2cccc3cccnc23)cc1	1%	103%	7%
Cc1nnc(NC(=O)CSc2nccn2Cc2ccccc2)s1	-4%	1%	-1%
CC(=O)Nc1cccc(-c2ccnc3c2CC(C(=O)Nc2cccc(NS(C)(=O)=O)c2)O3)c1 (stereo not given)	7%	25%	-11%
CCC(=O)OC1CCC2C3CCc4cc(O)ccc4C3CCC12C (stereo not given)	nt	nt	4%
O=[N+]([O-])c1ccc(CSc2ccc(S(=O)(=O)N3CCCC3)cn2)cc1	3%	?	9%
COc1ccc(CN(C(=S)Nc2ccccc2)C2CC(=O)N(c3ccc(F)cc3)C2=O)cc1 (stereo not given)	0%	?	-27%
C[C@@H]1CCCCO[C@H](CN(C)Cc2ccc3c(c2)OCO3)[C@H](C)CN([C@@H](C)CO)C(=O)c2cc(NC(=O)c3ccccc3)ccc2O1	1%	?	3%
O=C(NCC(c1ccco1)N1CCCC1)c1cc2cc(Cl)ccc2o1 (stereo not given)	11%	10µM*	14%
O=C(NNc1ccc([N+](=O)[O-])cc1)c1ccco1	?	?	-1%
O=C(Cn1cc(/C=C\[N+](=O)[O-])c2ccccc21)Nc1ccccc1	?	7.1µM*	-4%
CN(C)c1ccc(/C=C2/C[N+](C)(C)C/C(=C/c3ccc(N(C)C)cc3)C2=O)cc1	8.9µM*	25%	-3%
CC(C(=O)N1CCCC1)N1CCN(S(=O)(=O)c2ccc(OC(F)(F)F)cc2)CC1 (stereo not given)	0%	-14%	0%
O=C(c1cc(Cl)ccc1Cl)N1CCN(c2ccccn2)CC1	-3%	16%	16%
CN(Cc1ccc(Cl)s1)C(=O)CNC(=O)CNC(=O)c1ccc(Cl)cc1Cl	0%	?	-5%
Cc1cc(N2CCN(C)CC2)nc2ccc(NC(=S)N3CCN(c4ccc(F)cc4)CC3)cc12	?	?	0%
O=C(CN1CCCC1)Nc1ccccc1Sc1ccccc1	6%	?	19%
CC1CCCCC1NCC#CCOc1ccc(Cl)cc1 (stereo not given)	2%	11µM*	-3%
CCN(CC)C(=O)c1ccc2c(c1)N(Cc1ccccc1F)C(=O)c1ccccc1S2=O (stereo not given)	-2%	13%	2%
Cc1cc(NC(=O)CSc2nnc(COc3ccccc3)n2Cc2ccco2)no1	5%	1%	-8%
Cc1cccc(-c2cccc(NC(=O)C3CCCN(C(=O)c4csc(C)n4)C3)c2)c1 (stereo not given)	-16%	5µM*	7%
CCOC(=O)N1CCc2cc(OC)c(OC)c3c2c1cc1cc(OC)c(OC)cc13	?	3%	0%
O=C(NCc1cccnc1)c1ccc([N+](=O)[O-])o1	2%	54%	-1%
COc1ccc(Cl)cc1NC(=O)CN(c1cccc(C)c1C)S(=O)(=O)c1ccccc1	6%	?	-2%
CNC(=S)N/N=C(\C)c1ccc(C)c(C)c1	?	3.5µM*	12%
CCCSc1ncc(Cl)c(C(=O)Nc2sc3c(c2C(=O)OC)CCCC3)n1	0%	5%	nt
Nc1ccn([C@@H]2O[C@H](CNCc3cccc(OC4CCCC4)c3)[C@@H](O)[C@H]2O)c(=O)n1	-6%	7%	-2%

Assay outcomes (PubChem BioAssay)
